From PubChem BioAssay
Shown are actives, neighbours in structure and some others; about 2.8% of the full set was active somewhere.
PP1 inh: counter-screen for PP5 inhibitors: inhibitors of human PP1-alpha. purified PP1alpha, OMFP fluorescence. inhibition, % at 6.7 µM. 320,000 tested, 0.9% active;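 active = inhibition above the mean inhibition of all tested compounds plus 3 SD, computed separately for each screening campaign, cut at about 15% in these data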
Granule exo inh: lytic granule exocytosis inhibition | TALL-104 LAMP-1 surface exposure, flow cytometry; cells stimulated with thapsigargin and PMA | inhibition, % at 10 µM | 360,000 tested, 0.66% active | AID 651702;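 active = inhibition above about 55%, limit read from the data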
IDE cell activ: activators of human insulin-degrading enzyme in cells; P14735; 340,000 tested, 0.073% active; AID 493087; activation, % at 5.96 µM; HEK cells, FAbeta-B cleavage, fluorescence polarization; 0% vehicle, 100% cell-free pure enzyme wells;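 active = activation above the mean of all tested compounds plus 3 SD, set per screening campaign, cut at about 17% in these data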
PP5 inh: blocks human protein phosphatase 5 activity; P53041; purified PP5c, OMFP substrate fluorescence; inhibition, % at 6.7 µM; 320,000 tested, 0.18% active; AID 1987;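 active = inhibition above the campaign's mean inhibition across all tested compounds plus 3 SD, cut at about 9.5% in these data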
Target sequence (P53041 whole entry, looked up): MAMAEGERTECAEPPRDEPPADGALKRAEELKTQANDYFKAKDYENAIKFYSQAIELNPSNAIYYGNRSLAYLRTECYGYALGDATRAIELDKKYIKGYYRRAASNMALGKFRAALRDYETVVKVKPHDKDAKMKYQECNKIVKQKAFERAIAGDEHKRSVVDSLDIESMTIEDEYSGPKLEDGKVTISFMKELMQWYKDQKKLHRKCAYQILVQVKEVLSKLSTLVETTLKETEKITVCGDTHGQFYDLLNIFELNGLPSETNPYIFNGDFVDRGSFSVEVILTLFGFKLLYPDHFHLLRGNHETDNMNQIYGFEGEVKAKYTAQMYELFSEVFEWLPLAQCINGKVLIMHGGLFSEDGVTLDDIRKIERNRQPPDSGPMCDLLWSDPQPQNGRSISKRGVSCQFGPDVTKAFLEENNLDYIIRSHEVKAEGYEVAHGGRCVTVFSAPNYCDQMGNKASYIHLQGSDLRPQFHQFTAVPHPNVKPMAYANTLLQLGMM
IDE cell inh: inhibits human insulin-degrading enzyme in HEK cells; FAbetaB cleavage, fluorescence polarization; inhibition, % at 5.59 µM; 320,000 tested, 0.41% active; P14735;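 active = percent inhibition above the average of all tested compounds plus 3 SD, set per screening campaign, cut at about 16% in these data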;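 also: IDE supplied by intact live HEK cells; FP after avidin binding of uncleaved biotin substrate so inhibition keeps polarization high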
SKKanGAS inh: blocks kanamycin growth of S. pyogenes SKKanGAS strain. BacTiter-Glo, 6 h. inhibition, % at 7.5 µM. 300,000 tested, 1.3% active. AID 1662;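 active = mean replicate score, as percent of positive control median, at least 50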;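 also: strain carries kanamycin resistance gene driven by streptokinase promoter and grows in 40 µg/ml kanamycin; loss of luminescence reflects streptokinase promoter inhibition or plain growth inhibition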
Hits are given with their value; i = inactive; nt = no result given.

SMILES	PP1 inh	Granule exo inh	IDE cell activ	PP5 inh	IDE cell inh	SKKanGAS inh
Cc1ccc(S(=O)(=O)Cc2cc(F)c([N+](=O)[O-])cc2[N+](=O)[O-])cc1	i	72	i	i	i	i
CCCN(CCC)C(=O)CSc1nc2n[nH]c(C)c2c(=N)n1-c1ccc(OCC)cc1	i	i	i	i	i	i
N#Cc1ccccc1OCC(=O)Nc1nc(-c2ccccn2)cs1	nt	i	nt	nt	nt	nt
O=C(NC(=S)Nc1ccc(-c2nc3ncccc3o2)cc1)c1ccccc1F	i	i	i	i	i	52
COc1cccc(C(=O)Nc2ccc3c(c2)C(=O)c2ccccc2C3=O)c1	32.7	i	i	i	i	i
Cc1cc(NS(=O)(=O)c2ccc(NC(=O)CSc3nc4sc(C(=O)O)c(C)c4c(=O)[nH]3)cc2)no1	i	i	i	i	i	i
CN(C)/C=C1\SC(=S)N(c2ccc(F)cc2)C1=O	i	i	i	i	i	i
Cc1cc(C)c(C)c(S(=O)(=O)N2CCC(C(=O)N(C)Cc3nc4ccccc4c(=O)[nH]3)CC2)c1C	nt	i	i	nt	nt	nt
O=C(O)C1CC=CCC1C(=O)N1CCN(c2nc(-c3ccccc3Cl)c3cc(Br)ccc3n2)CC1 (centres undefined)	17	i	i	i	i	nt
Cc1cccc2sc(N(CCCN(C)C)C(=O)c3ccc(S(=O)(=O)N4CCc5ccccc5C4)cc3)nc12	i	i	i	i	i	i
COc1ccc(CCNC(=O)c2ccc(S(=O)(=O)N3CCCCC3)cc2)cc1	i	i	i	i	i	nt
COc1cccc(C(=O)NCCS(=O)(=O)NCCCc2ccccc2)c1	i	i	i	i	i	i
CC(=O)c1ccc(C(=O)Nc2nnc(-c3ccc(Cl)cc3)o2)cc1	i	i	i	i	i	91
CCOC(=O)c1c(-c2ccc(C)o2)csc1NC(=S)NC(=O)c1cccs1	i	i	i	i	i	61
CC(/C=C1\SC(=S)N(NS(=O)(=O)c2ccc(C)cc2)C1=O)=C\c1ccccc1	16	i	i	i	i	78
CN1CCN(c2ccc(NC(=O)c3ccc(-c4ccc(Br)cc4)o3)cc2)CC1	i	75.8	i	i	i	i
NS(=O)(=O)c1ccc(CCNC(=O)c2ccc(NC3=NC4CS(=O)(=O)CC4S3)cc2)cc1 (centres undefined)	i	i	i	i	i	i
Cc1c(C)c(C)c2[nH]c(-c3ccc4c(c3)OCO4)nc2c1C	i	61	i	i	i	i
CCn1nc(C(=O)OCC(=O)N(CCC#N)c2ccccc2)c2ccccc2c1=O	i	i	i	i	i	nt
CCCCN(C)CC(O)Cn1cc(/C=C/C(=O)c2ccc(C)cc2)c2ccccc21 (centres undefined)	i	70	i	i	i	i
Cc1cc(NS(=O)(=O)c2ccc(NC(=O)CSc3nc4sc(C)c(C)c4c(=O)[nH]3)cc2)no1	i	i	i	i	i	54
COc1ccc(CC(=O)Nc2ccc(-c3nc4cc(C)ccc4o3)c(O)c2)cc1OC	15.6	i	i	i	i	i
Cc1nnc(SCC(=O)Nc2nccs2)n1C(C)C	i	i	i	i	i	i
COc1ccc(N/C=C(\C=C\C#N)S(=O)(=O)c2ccccc2)cc1	i	i	i	i	i	i
OCCN1CCN(Cc2cc(Cl)c3cccnc3c2O)CC1	i	i	i	i	i	i
SMILES	PP1 inh	Granule exo inh	IDE cell activ	PP5 inh	IDE cell inh	SKKanGAS inh
Nc1ccc(C#Cc2ccc3oc4ccccc4c(=O)c3c2)cc1	i	i	i	i	i	97
COc1cccc(CC(=O)OCC(=O)NCCc2ccc(F)cc2)c1	i	i	i	i	i	nt
O=C(O)C1C2C=CC(O2)C1C(=O)Nc1ccc(S(=O)(=O)Nc2ccccc2)cc1 (centres undefined)	i	102	i	i	i	nt
CC(C)c1ccc(OCC(=O)NNC(=S)NC(=O)C2CC2)cc1	i	i	i	i	i	96
COC(=O)[C@@]1(Cc2ccc(F)cc2)[C@H]2c3cc(C(=O)N(C)C)n(CC4CC4)c3C[C@H]2CN1C(=O)c1ccccc1	nt	i	nt	nt	nt	nt
COc1ccc(F)cc1S(=O)(=O)NCc1cc(=O)n(C)c(=O)n1C	i	i	i	i	i	i
O=C(c1cc(-c2ccc(F)cc2)on1)N1CCCc2ccccc21	16	i	i	i	i	i
O=C1/C(=C\c2ccc(Br)cc2)SC(=S)N1NS(=O)(=O)c1ccccc1	i	57	i	i	i	i
CS(=O)(=O)N1CCN(c2ccccc2NC(=O)c2cc3ccccc3o2)CC1	i	i	i	i	i	i
Cc1ccccc1/C=C1\SC(=S)N(/N=C/c2cc([N+](=O)[O-])ccc2O)C1=O	i	i	i	i	i	i
C=C(C)COC(=O)C1CC2OC2CC1C(=O)OCC(=C)C (centres undefined)	nt	i	i	nt	nt	nt
CN1c2ccsc2/C(=N/Nc2ccc(F)cc2)CS1(=O)=O	i	i	i	i	i	nt
CCOC(=O)C1CCN(C(=O)c2ccc3c(=O)n4nc(Nc5cc(C)ccc5C)sc4nc3c2)CC1	i	i	i	i	i	50
O=S(=O)(c1ccccc1Br)N1CCC(O)(c2cccnc2)CC1	i	i	i	i	i	i
COc1cccc(/C=N/Nc2nc3ccccc3[nH]2)c1O	i	i	i	i	i	79
COc1ccc(/C=C2\Sc3ccc(C(=O)N4CCc5ccccc5C4)cc3N(C)C2=O)cc1	i	nt	nt	i	i	103
Nc1[nH]c(C(=O)c2ccccc2)c(-c2ccncc2)c1C(=O)NCCc1c[nH]c2ccccc12	nt	i	nt	nt	nt	nt
O=C(N/N=C/c1ccccc1)c1cccc2ccccc12	i	i	i	i	i	i
Nc1nc(Nc2ccccc2)nc(NC2CCCCC2)c1[N+](=O)[O-]	i	i	i	i	i	79
COc1ccccc1OCC(=O)NNc1c2ccccc2nc2ccccc12	i	59	i	i	i	i
O=C(Nc1ccccc1F)NC1CCCCCCC1	i	i	i	i	i	49.5
O=[N+]([O-])c1ccc(N/N=C/c2ccccc2O)cc1	i	65	i	i	i	i
O=C1C(Cl)=C(Nc2ccccc2)C(=O)c2ccccc21	i	i	i	i	i	i
Cc1c(NC(=O)c2cnc(Cl)c(Cl)c2)c(=O)n(-c2ccccc2)n1C	i	i	i	i	i	i
CN(c1ccccc1)S(=O)(=O)c1ccc(C(=O)Nc2nnc(-c3ccc(F)cc3)o2)cc1	i	nt	nt	i	i	103
O=C(O)c1ccccc1C(c1ccccc1)c1ccccc1O (centres undefined)	nt	i	i	nt	nt	nt
Cc1cc(C(=O)N/N=C/c2cc([N+](=O)[O-])ccc2O)c2ccccc2n1	i	i	i	i	i	92
Cc1nnc2c(Oc3ccccc3)nc3ccccc3n12	i	i	i	i	i	i
CC(C)C(NC(=O)c1ccccc1)C(=O)OCC(=O)N1CCCCC1 (centres undefined)	i	i	i	i	i	nt
COc1ccc(C(=O)NC(=S)NNC(=O)c2ccccc2C)cc1	i	i	i	i	i	101
